# Measured values from PubChem BioAssay (EPA / NIEHS).
# Calls of active or inactive are those of the source. How the source made its calls: active means hit-call score of the fitted dose curve at least 0.9, where 1 is the maximum; inactive means score below 0.9.
# Test: APR_HepG2_NuclearSize_1hr: Apredica 1-hour HepG2 Assay for Nuclear Size (AID 2282670)
# Conditions: high-content imaging, actives raise or lower the signal
# Method in brief: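 HepG2 cells dosed 1 hr with 0.39–200 uM compound (0.5% DMSO), formaldehyde-fixed, Hoechst 33342-stained and imaged at 20x; nuclear diameter from nuclear stain, fitted bidirectionally against DMSO.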
Compound,outcome,AC50
O=S(=O)(O)C(F)(F)C(F)(F)C(F)(F)C(F)(F)C(F)(F)C(F)(F)C(F)(F)C(F)(F)F,inactive,–
CC(C)(C)C(O)/C(=C\c1ccc(Cl)cc1Cl)n1cncn1 (centres undefined),inactive,–
Cc1cc(C)nc(NC(=O)NS(=O)(=O)c2ccccc2C(=O)OC2COC2)n1,inactive,–
CN1CSC(=S)N(C)C1,inactive,–
CC(C)N(C(=O)COc1nnc(C(F)(F)F)s1)c1ccc(F)cc1,inactive,–
[2H]C1([2H])[n+]2ccccc2-c2cccc[n+]2C1([2H])[2H],inactive,–
Oc1ccc(Cl)cc1Cc1ccccc1,–,112 µM (active)
N#Cc1c(Cl)c(Cl)c(Cl)c(C#N)c1Cl,inactive,–
CNC(=O)Oc1cccc(N=CN(C)C)c1,inactive,–
O=C(O)C(F)(F)C(F)(F)C(F)(F)C(F)(F)C(F)(F)C(F)(F)C(F)(F)F,inactive,–
CCOc1nc(NC)nc(NC(=O)NS(=O)(=O)c2ccccc2C(=O)OC)n1,inactive,–
O=S1OCC2C(CO1)C1(Cl)C(Cl)=C(Cl)C2(Cl)C1(Cl)Cl (centres undefined),inactive,–
CCC(C)(C)C(=O)OC1=C(c2ccc(Cl)cc2Cl)C(=O)OC12CCCCC2,inactive,–
CCS(=O)(=O)c1cccnc1S(=O)(=O)NC(=O)Nc1nc(OC)cc(OC)n1,inactive,–
COP(=S)(OC)Oc1ccc([N+](=O)[O-])cc1,inactive,–
O=C1c2ccccc2C(=O)N1SC(Cl)(Cl)Cl,inactive,–
CCc1ccc(C(=O)NN(C(=O)c2cc(C)cc(C)c2)C(C)(C)C)cc1,inactive,–
CNC(=O)Oc1ccccc1OC(C)C,inactive,–
COP(=S)(OC)Oc1ccc(SC)c(C)c1,inactive,–
CC(C)(C)C(O)C(Oc1ccc(Cl)cc1)n1cncn1 (centres undefined),inactive,–
C[C@H]1[C@H](c2ccc(Cl)cc2)SC(=O)N1C(=O)NC1CCCCC1,inactive,–
CC[C@H](C)[C@H]1O[C@]2(C=C[C@@H]1C)C[C@@H]1C[C@@H](C/C=C(\C)[C@@H](O[C@H]3C[C@H](OC)[C@@H](O[C@H]4C[C@H](OC)[C@@H](O)[C@H](C)O4)[C@H](C)O3)[C@@H](C)/C=C/C=C3\CO[C@@H]4[C@H](O)C(C)=C[C@@H](C(=O)O1)[C@]34O)O2 (tested in a mixture with another compound),inactive,–
COC(=O)c1ccccc1S(=O)(=O)NC(=O)Nc1nc(C)nc(OC)n1,inactive,–
CCC(C)(NC(=O)c1cc(Cl)c(C)c(Cl)c1)C(=O)CCl (centres undefined),inactive,–
ClC1C(Cl)C(Cl)C(Cl)C(Cl)C1Cl (centres undefined),inactive,–
CC1(c2ccc(Oc3ccccc3)cc2)OC(=O)N(Nc2ccccc2)C1=O (centres undefined),inactive,–
O=C(O)CCCOc1ccc(Cl)cc1Cl,inactive,–

# Test: APR_HepG2_MitoticArrest_1hr: Apredica 1-hour HepG2 Assay for Mitotic Arrest (AID 2282672)
# Conditions: high-content imaging, actives raise or lower the signal
# Method in brief: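 HepG2 cells exposed 1 hr to compounds at 0.39–200 uM (0.5% v/v DMSO final), then fixed in 3.7% formaldehyde and immunostained for phospho-histone H3 with Hoechst 33342. Mitotic arrest scored by automated fluorescence imaging, fitted bidirectionally versus DMSO.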
row,Compound,outcome
1,CC(C)(C)C(O)/C(=C\c1ccc(Cl)cc1Cl)n1cncn1 (centres undefined),inactive
2,[2H]C1([2H])[n+]2ccccc2-c2cccc[n+]2C1([2H])[2H],inactive
3,Oc1ccc(Cl)cc1Cc1ccccc1,inactive
4,COP(=S)(OC)Oc1ccc([N+](=O)[O-])cc1,inactive
5,CCC(C)(NC(=O)c1cc(Cl)c(C)c(Cl)c1)C(=O)CCl (centres undefined),inactive
6,O=C(O)CCCOc1ccc(Cl)cc1Cl,inactive

# Test: APR_HepG2_P-H2AX_1hr: Apredica 1-hour HepG2 Assay for H2AX Phosphorylation (AID 2282673)
# Conditions: high-content imaging, actives raise or lower the signal
# Method in brief: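 HepG2 dosed 1 hr at 0.39-200 uM (0.5% DMSO final), duplicate. Fixed in 3.7% formaldehyde, Triton permeabilized, immunostained for phospho-histone H2A.x (1:200) with Hoechst 33342; ArrayScan 20x imaging, bidirectional fit vs DMSO.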
row,Compound,outcome
1,CNC(=O)Oc1cccc(N=CN(C)C)c1,inactive
2,O=S1OCC2C(CO1)C1(Cl)C(Cl)=C(Cl)C2(Cl)C1(Cl)Cl (centres undefined),inactive
3,CCC(C)(C)C(=O)OC1=C(c2ccc(Cl)cc2Cl)C(=O)OC12CCCCC2,inactive
4,COP(=S)(OC)Oc1ccc(SC)c(C)c1,inactive
5,CC(C)(C)C(O)C(Oc1ccc(Cl)cc1)n1cncn1 (centres undefined),inactive
6,CC1(c2ccc(Oc3ccccc3)cc2)OC(=O)N(Nc2ccccc2)C1=O (centres undefined),inactive

# Test: APR_HepG2_MitoMass_1hr: Apredica 1-hour HepG2 Assay for Mitochondrial Mass (AID 2282674)
# Conditions: high-content imaging, actives raise or lower the signal
# Method in brief: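 HepG2 cells dosed 1 hr with 0.39-200 uM compound (0.5% DMSO), duplicate wells. Mitochondria stained with 250 nM MitoTracker Red CMXRos for 30 min before formaldehyde fixation, imaged at 20x by ArrayScan; bidirectional fit versus DMSO.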
row,Compound,outcome
1,CNC(=O)Oc1cccc(N=CN(C)C)c1,inactive
2,O=C(O)C(F)(F)C(F)(F)C(F)(F)C(F)(F)C(F)(F)C(F)(F)C(F)(F)F,inactive
3,CCOc1nc(NC)nc(NC(=O)NS(=O)(=O)c2ccccc2C(=O)OC)n1,inactive
4,O=S1OCC2C(CO1)C1(Cl)C(Cl)=C(Cl)C2(Cl)C1(Cl)Cl (centres undefined),inactive
5,CCC(C)(C)C(=O)OC1=C(c2ccc(Cl)cc2Cl)C(=O)OC12CCCCC2,inactive
6,O=C1c2ccccc2C(=O)N1SC(Cl)(Cl)Cl,inactive
7,COP(=S)(OC)Oc1ccc(SC)c(C)c1,inactive
8,CC(C)(C)C(O)C(Oc1ccc(Cl)cc1)n1cncn1 (centres undefined),inactive

# Test: APR_HepG2_MitoMembPot_1hr: Apredica 1-hour HepG2 Assay for Mitochondrial Membrane Potential (AID 2282675)
# Conditions: imaging, actives raise or lower the signal
# Method in brief: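 HepG2 cells dosed 1 hour with 0.39–200 uM compound in duplicate, 0.5% DMSO final. MitoTracker Red CMXRos (250 nM, 30 min) loaded before formaldehyde fixation; fluorescence quantified by high-content imaging, bidirectional fitting versus DMSO.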
Compound,outcome,AC50
O=S(=O)(O)C(F)(F)C(F)(F)C(F)(F)C(F)(F)C(F)(F)C(F)(F)C(F)(F)C(F)(F)F,inactive,–
CC(C)(C)C(O)/C(=C\c1ccc(Cl)cc1Cl)n1cncn1 (centres undefined),inactive,–
Cc1cc(C)nc(NC(=O)NS(=O)(=O)c2ccccc2C(=O)OC2COC2)n1,inactive,–
CN1CSC(=S)N(C)C1,inactive,–
CC(C)N(C(=O)COc1nnc(C(F)(F)F)s1)c1ccc(F)cc1,inactive,–
[2H]C1([2H])[n+]2ccccc2-c2cccc[n+]2C1([2H])[2H],inactive,–
Oc1ccc(Cl)cc1Cc1ccccc1,inactive,–
N#Cc1c(Cl)c(Cl)c(Cl)c(C#N)c1Cl,–,61.5 µM (active)
CNC(=O)Oc1cccc(N=CN(C)C)c1,inactive,–
O=C(O)C(F)(F)C(F)(F)C(F)(F)C(F)(F)C(F)(F)C(F)(F)C(F)(F)F,inactive,–
CCOc1nc(NC)nc(NC(=O)NS(=O)(=O)c2ccccc2C(=O)OC)n1,inactive,–
O=S1OCC2C(CO1)C1(Cl)C(Cl)=C(Cl)C2(Cl)C1(Cl)Cl (centres undefined),–,118 µM (active)
CCC(C)(C)C(=O)OC1=C(c2ccc(Cl)cc2Cl)C(=O)OC12CCCCC2,inactive,–
CCS(=O)(=O)c1cccnc1S(=O)(=O)NC(=O)Nc1nc(OC)cc(OC)n1,inactive,–
COP(=S)(OC)Oc1ccc([N+](=O)[O-])cc1,inactive,–
O=C1c2ccccc2C(=O)N1SC(Cl)(Cl)Cl,inactive,–
CCc1ccc(C(=O)NN(C(=O)c2cc(C)cc(C)c2)C(C)(C)C)cc1,inactive,–
CNC(=O)Oc1ccccc1OC(C)C,inactive,–
COP(=S)(OC)Oc1ccc(SC)c(C)c1,–,59.1 µM (active)
CC(C)(C)C(O)C(Oc1ccc(Cl)cc1)n1cncn1 (centres undefined),inactive,–
C[C@H]1[C@H](c2ccc(Cl)cc2)SC(=O)N1C(=O)NC1CCCCC1,inactive,–
CC[C@H](C)[C@H]1O[C@]2(C=C[C@@H]1C)C[C@@H]1C[C@@H](C/C=C(\C)[C@@H](O[C@H]3C[C@H](OC)[C@@H](O[C@H]4C[C@H](OC)[C@@H](O)[C@H](C)O4)[C@H](C)O3)[C@@H](C)/C=C/C=C3\CO[C@@H]4[C@H](O)C(C)=C[C@@H](C(=O)O1)[C@]34O)O2 (tested in a mixture with another compound),inactive,–
COC(=O)c1ccccc1S(=O)(=O)NC(=O)Nc1nc(C)nc(OC)n1,inactive,–
CCC(C)(NC(=O)c1cc(Cl)c(C)c(Cl)c1)C(=O)CCl (centres undefined),inactive,–
ClC1C(Cl)C(Cl)C(Cl)C(Cl)C1Cl (centres undefined),inactive,–
CC1(c2ccc(Oc3ccccc3)cc2)OC(=O)N(Nc2ccccc2)C1=O (centres undefined),inactive,–
O=C(O)CCCOc1ccc(Cl)cc1Cl,inactive,–
